Assay outcomes (PubChem)
Rows were chosen to be rich in hits. Some 12% of all compounds tested hit in one or more screens of this group.
HP1b chromo inh: blocks HP1-beta chromodomain binding to methylated histone tails; AlphaScreen HP1-beta / biotin-H3K9me3 peptide binding; P83916; Potency, µM (series often up to 114 µM), without a hit: top-dose activity change, negative = inhibition, hits mostly inhibitors; hit rate 0.56% among 390,000; note: nearly all actives have a fitted effect of over 70% in size
Target sequence (P83916 whole entry, looked up): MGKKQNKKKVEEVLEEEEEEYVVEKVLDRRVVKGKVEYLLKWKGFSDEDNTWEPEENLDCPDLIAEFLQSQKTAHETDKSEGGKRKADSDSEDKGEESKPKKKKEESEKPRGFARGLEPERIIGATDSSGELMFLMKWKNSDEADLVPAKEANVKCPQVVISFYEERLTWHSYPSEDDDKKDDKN
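AlphaScreen: HP1-beta (50 nM) preformed 30 min with biotin-H3(1-18)K9me3 peptide (50 nM) in PBS pH 7.4, 0.01% Tween-20. Compound added for 30 min at RT, then streptavidin donor/nickel chelate acceptor beads (10 ug/mL) for 30 min.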
JMJD2A Tudor inh: JMJD2A Tudor domain (human) inhibition | O75164 | AlphaScreen JMJD2A-Tudor / H3K4me3 peptide binding | Potency, µM (doses to about 114 µM), for inactives: at the highest dose activity change, negative = inhibition, usual class: inhibitors | hit rate 4.4% among 390,000; note: % is set by controls: 0 for no effect and ±100 for the full control effect; nearly all actives have a fitted effect of over 50% in size
G9a block: blocks human histone lysine methyltransferase G9a; Q96KQ7; G9a H3K9 monomethylation, AlphaScreen, 2 h; Potency, µM (titrated, usually from 102 µM), inactives show top-dose activity, negative = inhibition, actives largely listed as inhibitors; hit rate 8.8% among 350,000; note: % is set by controls: 0 for no effect and ±100 for the full control effect; nearly all actives have a fitted effect of over 75% in size
Target sequence (Q96KQ7 913-1193 limits assumed): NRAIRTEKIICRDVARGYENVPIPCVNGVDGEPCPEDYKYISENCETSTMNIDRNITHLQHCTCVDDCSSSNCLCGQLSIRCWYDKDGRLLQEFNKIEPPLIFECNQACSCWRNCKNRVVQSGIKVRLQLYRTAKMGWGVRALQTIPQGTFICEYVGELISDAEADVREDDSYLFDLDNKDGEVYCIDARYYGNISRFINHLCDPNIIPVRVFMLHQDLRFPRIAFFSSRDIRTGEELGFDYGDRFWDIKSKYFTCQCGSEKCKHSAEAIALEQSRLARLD
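Methyltransferase reactions run at room temperature for 2 h (20 nM enzyme, 500 nM biotin-H3K9 peptide, 20 uM SAM) after a 15 min compound preincubation; product detected by AlphaScreen beads and anti-H3K9me1 antibody.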
BAZ2B inh: inhibitors of human BAZ2B bromodomain; Q9UIF8; Potency, µM (doses to about 114 µM), inactives show at the highest dose activity change, negative = inhibition, actives largely listed as inhibitors; AlphaScreen BAZ2B-H3K14Ac peptide displacement; AID 504333; hit rate 4.4% among 360,000; note: % is set by controls: 0 for no effect and ±100 for the full control effect; nearly all actives have a fitted effect of over 60% in size
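AlphaScreen displacement of biotin-H3(5-23)K14Ac peptide (50 nM final) from BAZ2B (50 nM final) in PBS pH 7.4, 0.01% Tween-20; complex preformed 30 min RT, then compounds (top 110 uM) 30 min RT, beads 20 min dark.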
Sfp inh: inhibitors of Bacillus subtilis Sfp phosphopantetheinyl transferase | Q9F4F7 | hit rate 3.5% among 310,000 | Potency, µM, inactives show largest response in the series, negative = inhibition, most hits filed as inhibitors | Biochemical Sfp PPTase activity, qHTS;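 note: the enzyme is Sfp with the accession as filed and its product quenches rhodamine fluorescence; 0% = enzyme reaction without inhibitor and -100% = no enzyme wells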
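Buffer: 50 mM Hepes-Na pH 7.6, 10 mM MgCl2, 0.01% Nonidet P-40, 0.01% BSA. Enzyme 15 nM, pre-exposed to compound 15 min; substrates then added and fluorescence change tracked over 30 min.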
Numbers without * were called inactive; ? = inconclusive; . = not tested or not shown; [ ] = another dose, or the depositor's remark. Calls come from the whole dose curve; as a rule, active = well fitted curve in the direction sought with a large enough effect; inconclusive = small, poorly fitted or top-dose-only effect, or another doubt; inactive = no such curve, though single readings can be large; an effect the other way counts as inactive or inconclusive. Potency is the fitted concentration of half-maximal effect.

SMILES | HP1b chromo inh | JMJD2A Tudor inh | G9a block | BAZ2B inh | Sfp inh
O=C(O)C(S)C(S)C(=O)O (stereo not drawn) | ? | 50µM* | . | . | .
S=c1[nH]nc(-c2ccc(Br)o2)n1Cc1ccccc1 | 2% | 32µM* | ? | -37% | -1%
CCOC(=O)C1CCN(Cc2cccc(Oc3ccccc3)c2)CC1 | -19% | 22µM* | 7.1µM* | 56µM* | -24%
O=C(COC(=O)c1cc2ccccc2oc1=O)Nc1cccc(S(=O)(=O)N2CCCCCC2)c1 | 6% | -11% | 21%[59 µM] | 5% | 33%
Nc1n[nH]c(C2CC2)c1N=Nc1ccc(Cl)cc1 | -16% | 45µM* | 50µM* | ? | 17%
COc1ccc(N2CC(C(=O)Nc3nnc(SCC(=O)NCC4CCCO4)s3)CC2=O)cc1 (stereo not drawn) | 4% | 35µM* | . | . | .
CCCCOc1ccc(C(=O)N2CCCCC2CCN2CCOCC2)cc1 (stereo not drawn) | 4% | -23% | -7%[59 µM] | -4% | .
C(C#CCCCCCCCCC[n+]1ccccc1)#CCCCCCCCCC[n+]1ccccc1 | -21% | -8% | -19% | -7% | 50µM*
CS(=O)(=O)N1Cc2ccccc2CC1C(=O)O (stereo not drawn) | 8% | -11% | 40µM* | ? | 18%
COc1ccc(-c2nc3ccc(NC(=O)COC(C)=O)cc3c(=O)n2Cc2ccccc2)cc1COc1ccc(NC(C)=O)cc1 | -3% | 79µM* | . | . | .
COc1cc(OC)cc(C(=O)Nc2ccc(-c3nc4ccccc4o3)cc2)c1 | 26% | 3%[57.1 µM] | -9% | -1% | 8.9µM*
O=C1CCN(C(=O)Nc2ccccc2Cl)N1 | 2% | ? | 10µM* | 2% | -10%
O=C(NNS(=O)(=O)c1ccc([N+](=O)[O-])cc1)c1ccc([N+](=O)[O-])cc1 | ? | 1.3µM* | 17%[2.33 µM] | -19% | 2%
O=C(c1ccco1)N1CCc2ccccc21 | 20% | -9% | -7% | 17% | 16%
CC(C)(C)c1ccc(C(=O)NC(=S)N2CCCCCC2)cc1 | 40% | -32% | 5% | ? | 16%
CCCC(=O)NC(=S)Nc1cccc(NC(=O)c2ccccc2)c1 | -4% | -21% | . | -10% | -5%
O=C(N/N=C/c1cc(Cl)ccc1O)c1ccccc1Br | 23% | 79µM* | -35% | ? | 4%
O=C(N1CCOCC1)n1cnc2ccccc21 | 19% | -6% | 14%[59 µM] | -2% | 8%
Cc1ccc(OCc2cc(C(=O)N3CCc4[nH]cnc4C3c3ccccn3)no2)cc1C (stereo not drawn) | 9% | ? | 71µM* | ? | 10%
CCC(C)(C)C(=O)O[C@@H]1C[C@H](C)C=C2C=C[C@H](C)[C@@H](CC[C@H]3C[C@@H](O)CC(=O)O3)[C@H]21 | . | . | 15%[21.5 µM] | . | 5%
CCOC(=O)c1ccc(NC(=O)CCN2C(=O)C3CC=CCC3C2=O)cc1 (stereo not drawn) | 33% | -6% | -5%[0.501 µM] | -10% | .
CC(=O)c1ccc(COC(=O)Cc2ccc([N+](=O)[O-])cc2)cc1 | 40% | 1% | 37% | -4% | -3%
CCCCn1c(SCC(=O)Nc2nnc(C(C)C)s2)nc2c1c(=O)n(C)c(=O)n2C | 29% | -9% | 14%[59 µM] | -4% | 15%
COC(=O)c1sc(S(=O)(=O)N2CC(C)OC(C)C2)c(C(=O)OC)c1C (stereo not drawn) | 46% | -2% | 94%[12.7 µM] | 54% | .
CCOC(=O)N1CCc2c(sc(NCc3cc(OC)ccc3OC)c2C(=O)Nc2cc(OC)ccc2OC)C1 | -7% | ? | 7.1µM* | 32µM* | .
SMILES | HP1b chromo inh | JMJD2A Tudor inh | G9a block | BAZ2B inh | Sfp inh
CCCSc1nc(C)c(-c2csc(C(C#N)=C3CCCC3)n2)cc1C#N | 1% | 50µM* | ? | 20µM* | 71µM*
COc1ccc(C(CC(=O)Nc2ccc(Br)cn2)N2Cc3ccccc3C2=O)cc1 (stereo not drawn) | 18% | -1% | -14%[59 µM] | -11% | .
CC(C(=O)NCCc1ccc(F)cc1)N1CCN(Cc2ccccc2)CC1 (stereo not drawn) | 13% | -11% | -6%[59 µM] | -6% | -9%
O=C(CN1CCN(CC(=O)Nc2ccccc2F)CC1)Nc1ccc2c(c1)OCCO2 | 20% | -10% | 35µM* | -16% | 24%
COc1ccc(N=C2S/C(=C\c3ccc(N4CCOCC4)o3)C(=O)N2CCc2c[nH]c3ccccc23)cc1 | . | . | ? | 40µM* | 4µM*
Cc1ccc(-c2csc(N3CCN(CCCn4c(-c5ccncc5)nc5ccccc54)CC3)n2)cc1 | ? | ? | 50µM* | ? | -22%
CC(NCc1cccs1)C(=O)NC1CCCCC1 (stereo not drawn) | ? | 20µM* | ? | 40µM* | ?
C=CCn1c(C2CCCCC2)n[nH]c1=S | 20% | 5.6µM* | 20µM* | -21% | 10%
COc1ccc(Br)cc1CNC(=O)Cn1ncn2nc(-c3cccs3)cc2c1=O | 18% | -11% | -34%[59 µM] | -29% | .
COc1ccc(NC(=S)N2CCC(N(C)CCN3CCOCC3)CC2)cc1Cl | 23% | -13% | -6%[59 µM] | 7% | 10%
c1ccc(Nc2cccc(Nc3ccccc3)n2)cc1 | ? | 56µM* | 7.9µM* | 45µM* | -4%
NS(=O)(=O)c1ccc(-c2ccc(/C=N/NC(=O)c3ccc([N+](=O)[O-])cc3)o2)cc1 | 16% | -3% | -5% | -4% | 12%
Nc1nnc(CC(=O)N/N=C/c2cc([N+](=O)[O-])cc(Br)c2O)s1 | -14% | 79µM* | 22µM* | 50µM* | -16%
Cc1ccc(Oc2c(C(F)(F)F)oc3c(CN4CCC(C)CC4)c(O)ccc3c2=O)cc1 | 22% | -12% | 8%[59 µM] | 5% | .
COc1ccc(C)cc1NC(=O)CCNS(=O)(=O)c1ccc2c(c1)CCC(=O)N2 | 36% | 2% | 15% | -10% | 25%
CCOC(=O)N1CCC(N2CCN(S(=O)(=O)c3ccc(OC)cc3)CC2)CC1 | -11% | 18µM* | ? | -10% | 4%
CC(C)N(CCn1cnc2c([nH]c3ccccc32)c1=O)C(C)C | 37% | 1%[11.4 µM] | . | 2% | 2%
Oc1ccccc1N=Nc1ccccc1O | -16% | 32µM* | 16µM* | . | 19%
COc1ccc(CCNC(=O)c2cccc(NC3=NC4CS(=O)(=O)CC4S3)c2)c(OC)c1 (stereo not drawn) | 59% | 2% | 36% | -19% | 18%
Cc1c(Cl)cccc1NC(=O)CC1SCCNC1=O (stereo not drawn) | 18% | -15% | -5%[12.7 µM] | -4% | 15%
COc1ccc(C=NNC(=O)c2ccccc2OCc2ccc(F)cc2)c(OC)c1 | 30% | -18% | . | . | .
Nc1cccc2cc(S(=O)(=O)O)ccc12 | -8%[57 µM] | 50µM* | . | . | .
